These results are taken from PubChem BioAssay.

Several values for one entry are separate records, joined by “and”; a condition that tells them apart may be missing. Identical values can stand only once. Results filed as inconclusive are left out. A structure can be active in one record and inactive in another. Activity calls are given as the source filed them.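 The calls were made as follows, unless noted: active = mean z-score across replicates of 1.96 or higher in either the MELAS or the Rieske mutant cell line; inactive = the rest.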

The nature of assay [1]: SU-DIPG-VI glioma cell viability, MIPE4.0 library, CellTiter-Glo luminescence, qHTS (AID 1347066; cut-off not given, nearly all actives have AC50 up to about 30 µM;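 also: cells exposed to compound for 48 hours before readout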). To be noted: CellTiter-Glo ATP luminescence. (In general: In ATP-based viability assays light output follows the ATP content of the culture.)
Assay [2] can be described thus: sensitizers of A549 cells to miR-34 induction, primary screen, imaging, A549 dox-inducible miR-34, nuclei and caspase counts (AID 1347080;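 active = compounds whose cell count with miR-34 switched on is under 0.7 times the count with it off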). To be noted: A549 miR-34 inducible, Hoechst nuclei count, 48 h.
A short description of assay [3]: survival rescue of mitochondrial mutant cells in low glucose, primary screen, MELAS cybrids, Rieske KO mouse fibroblasts, CellTiter-Glo (AID 1508586).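 Also: z relative to plate mean and SD of compound and empty wells.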
Assay [4] concerns the target NAD(+) hydrolase SARM1 (Homo sapiens) (UniProt Q6SZW1). The assay can be described thus: SARM1 TIR NADase inhibitors, cell lysate, NAD-Glo luminescence (AID 1508614;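 active = compound whose remaining NAD level is above about 45 nM, limit read from the data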;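 also: higher remaining NAD means stronger inhibition of SARM1 NADase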). To be noted: SAM-TIR HEK293T lysate NADase, at 1 µM, stronger effect = higher value.
Assay [5] concerns the target Mitogen-activated protein kinase 7 (Homo sapiens) (UniProt Q13164). The assay can be described thus: ERK5 transactivation activators in reporter cells, primary screen, cell-based, HTS (AID 1508626;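 active = luciferase signal above three times the same-plate solvent-only control wells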;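 also: luciferase driven by Gal4-ERK5 fusion binding five Gal4 sites before minimal TATA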). The note with it: HeLa Gal4-ERK5 transactivation, 18 h, at 5 µM, stronger effect = higher value.
Assay [6] in a line: viability rescue of complex I mutant cybrids, primary screen, cell-based, galactose medium, ATP luminescence (AID 1645843;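 active = z-score of at least 1.8 in each of two replicates, scored against plate mean and spread of sample wells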;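 also: positive z means more ATP and so rescue of galactose-driven cybrid death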). To be noted: complex I mutant cybrid cells, 72 h, stronger effect = higher value.
Assay [7] can be described thus: SU-DIPG-XXV glioma cell viability, MIPE5.0 library, qHTS (AID 1347068; cut-off not given, nearly all actives have IC50 up to about 30 µM).
Assay [8] is described as follows: phospholipid biosynthesis inhibitors in animal cells, primary screen, cell-based, LOPAC library, screen 4 (AID 1347384; call rule not given here). The note with it: phospholipid biosynthesis inhibition screen, at 10 µM.
Setting [9] is: stronger effect = lower value, cell number ratio, induced over uninduced.
Where [10] appears, read: measured here: relative caspase fold change +Dox/-Dox.
[11] abbreviates: measured here: total cells with miR-34 induction, stronger effect = lower value.
[12] abbreviates: measured here: total cells without miR-34 induction.
[13] abbreviates: MELAS cybrid survival, CellTiter-Glo 48 h, stronger effect = higher value.
Setting [14] is: Rieske KO mouse fibroblast survival, CellTiter-Glo 72 h.

Chain of Mitogen-activated protein kinase 7 (Homo sapiens) (Q13164 whole entry, looked up, the tested form may be a part): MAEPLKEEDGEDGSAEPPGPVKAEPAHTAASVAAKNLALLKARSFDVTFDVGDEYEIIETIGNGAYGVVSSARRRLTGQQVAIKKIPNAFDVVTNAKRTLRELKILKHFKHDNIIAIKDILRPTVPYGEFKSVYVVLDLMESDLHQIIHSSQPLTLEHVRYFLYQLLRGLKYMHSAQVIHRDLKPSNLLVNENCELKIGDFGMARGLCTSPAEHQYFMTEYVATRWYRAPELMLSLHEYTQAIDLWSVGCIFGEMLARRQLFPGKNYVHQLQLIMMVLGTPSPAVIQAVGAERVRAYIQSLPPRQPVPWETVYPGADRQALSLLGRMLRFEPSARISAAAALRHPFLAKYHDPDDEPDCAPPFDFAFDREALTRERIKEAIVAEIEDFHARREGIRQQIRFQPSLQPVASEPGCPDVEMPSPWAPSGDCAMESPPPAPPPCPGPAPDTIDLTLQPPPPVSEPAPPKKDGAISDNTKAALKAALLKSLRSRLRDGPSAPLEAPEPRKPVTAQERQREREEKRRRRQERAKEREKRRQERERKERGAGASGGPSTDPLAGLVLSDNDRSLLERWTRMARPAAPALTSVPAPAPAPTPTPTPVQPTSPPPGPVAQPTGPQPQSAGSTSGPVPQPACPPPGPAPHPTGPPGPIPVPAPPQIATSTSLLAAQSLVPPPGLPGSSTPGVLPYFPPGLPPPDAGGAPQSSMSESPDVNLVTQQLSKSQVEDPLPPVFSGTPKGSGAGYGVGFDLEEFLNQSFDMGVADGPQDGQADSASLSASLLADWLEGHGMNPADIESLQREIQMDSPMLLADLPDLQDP
Chain of NAD(+) hydrolase SARM1 (Homo sapiens) (Q6SZW1 whole entry, looked up, the tested form may be a part): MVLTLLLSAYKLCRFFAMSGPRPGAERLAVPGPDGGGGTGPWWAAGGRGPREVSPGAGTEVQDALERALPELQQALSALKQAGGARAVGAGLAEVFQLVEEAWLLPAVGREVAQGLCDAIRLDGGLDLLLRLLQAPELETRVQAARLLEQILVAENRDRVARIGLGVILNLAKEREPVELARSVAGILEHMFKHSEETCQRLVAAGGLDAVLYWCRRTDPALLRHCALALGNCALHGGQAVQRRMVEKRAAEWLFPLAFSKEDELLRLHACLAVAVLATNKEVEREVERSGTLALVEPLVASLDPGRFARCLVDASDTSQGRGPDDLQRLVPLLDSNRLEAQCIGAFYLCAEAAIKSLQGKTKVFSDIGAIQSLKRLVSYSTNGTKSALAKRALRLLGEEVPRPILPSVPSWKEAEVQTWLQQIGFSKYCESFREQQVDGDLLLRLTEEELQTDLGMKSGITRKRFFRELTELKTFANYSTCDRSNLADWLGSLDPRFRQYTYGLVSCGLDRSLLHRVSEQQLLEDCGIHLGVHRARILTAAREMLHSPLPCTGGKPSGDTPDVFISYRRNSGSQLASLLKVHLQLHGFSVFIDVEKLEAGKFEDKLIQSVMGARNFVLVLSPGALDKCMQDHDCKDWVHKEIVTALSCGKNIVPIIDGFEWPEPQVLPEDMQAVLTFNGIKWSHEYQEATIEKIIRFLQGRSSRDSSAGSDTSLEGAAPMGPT

Turning to `Cc1onc(-c2ccccc2)c1C(=O)N[C@@H]1C(=O)N2[C@@H]1SC(C)(C)[C@@H]2C(=O)O`, the outcome in assay [1] was inactive. The results for the fold change in assay [2] (setting [9]) and in assay [2] (setting [10]) were 0.877 (inactive) and 6.72, respectively. Further, the cell count in assay [2] (setting [11]) was 9940; in assay [2] (setting [12]), 11300. Further, the z-score in assay [3] (setting [13]) is 0.677 (inactive) and 0.0608 (inactive); in assay [3] (setting [14]), -0.0856 and 0.018; in assay [6], 0.945 (inactive). Besides, the remaining NAD in assay [4] is 10 nM (inactive). In assay [5], the luciferase signal is 64 AU (inactive).

As for `CC(=O)Nc1ccc(O)cc1`, the molecule was called inactive in assay [1] and in assay [7]. Moreover, the fold change in assay [2] (setting [9]) is 0.829 (inactive) and 0.996 (inactive) and 0.866 (inactive); in assay [2] (setting [10]), 0.925 and 0.621 and 1.43. In addition, the cell count in assay [2] (setting [11]) was 8180 and 9760 and 10200; in assay [2] (setting [12]), 9870 and 9800 and 11800. Also, the figures for the z-score in assay [3] (setting [13]), in assay [3] (setting [14]) and in assay [6] were 0.35 (inactive), -0.0609 and -0.13 (inactive), respectively. The remaining NAD in assay [4] was 10 nM (inactive). The luciferase signal in assay [5] is 40 AU (inactive).

Turning to `COC(=O)Nc1nc2ccc(S(=O)c3ccccc3)cc2[nH]1` (stereo not drawn), the molecule was called inactive in assay [1]. In addition, the fold change in assay [2] (setting [9]) is 1 (inactive) and 0.95 (inactive) and 1.02 (inactive); in assay [2] (setting [10]), 0.565 and 3.46 and 0.832. In addition, the cell count in assay [2] (setting [11]) was 5070 and 6690 and 5080; in assay [2] (setting [12]), 5050 and 7040 and 4970. Moreover, the z-score is -0.274 (inactive) and -0.559 (inactive) and -0.178 (inactive) in assay [3] (setting [13]); 0.754 and 0.142 and 0.645 in assay [3] (setting [14]); -0.185 (inactive) in assay [6]. Besides, in assay [4], the remaining NAD was 10 nM (inactive).

A word on the AC50: it is the midpoint of the concentration-response curve, whichever way the signal moves. With `COc1cc2nc(N3CCN(C(=O)C4COc5ccccc5O4)CC3)nc(N)c2cc1OC` (stereo not drawn), the AC50 in assay [1] is 23.5 µM (active). Also, in assay [8], the call was inactive. The z-score in assay [3] (setting [13]) is -0.637 (inactive) and 1.46 and 0.739; in assay [3] (setting [14]), 1.03 and 2.18 and 2.11; in assay [6], -0.385 (inactive) and -0.73 (inactive) and 0.525 (inactive). The remaining NAD in assay [4] was 10 nM (inactive). Besides, the luciferase signal in assay [5] is 32 AU (inactive).

Take `CN1CCN2c3ccccc3Cc3ccccc3C2C1` (stereo not drawn): the call in assay [1] and in assay [8] was inactive. Further, the z-score in assay [3] (setting [13]) was -0.437 (inactive) and -0.163 (inactive) and -1.32 (inactive); in assay [3] (setting [14]), 0.688 and 0.138 and 0.514; in assay [6] it was -0.385 (inactive) and 2.53 (active) and -0.36 (inactive). The remaining NAD in assay [4] was 10 nM (inactive). In addition, the luciferase signal in assay [5] was 48 AU (inactive).

Regarding `CN1[C@@H]2CC[C@H]1CC(OC(=O)c1c[nH]c3ccccc13)C2` (stereo partly drawn), in assay [1], the call was inactive. The fold change in assay [2] (setting [9]) was 0.918 (inactive) and 0.888 (inactive); in assay [2] (setting [10]) it was 1.65 and 1.61. The cell count in assay [2] (setting [11]) is 8920 and 10100; in assay [2] (setting [12]) it was 9710 and 11400. Further, the z-score in assay [3] (setting [13]) was 0.412 (inactive); in assay [3] (setting [14]) it was 0.0805; in assay [6], -0.025 (inactive) and 0.755 (inactive). For the same molecule, in assay [4], the remaining NAD is 10 nM (inactive).

As to `O=C(N[C@H](CO)[C@H](O)c1ccc([N+](=O)[O-])cc1)C(Cl)Cl`, in assay [1], the call was inactive. Moreover, the fold change in assay [2] (setting [9]) was 0.94 (inactive) and 0.855 (inactive); in assay [2] (setting [10]) it was 1.13 and 1.29. For the same molecule, the cell count was 8280 and 6420 in assay [2] (setting [11]); 8810 and 7510 in assay [2] (setting [12]). Further, the z-score is -0.509 (inactive) and 0.536 in assay [3] (setting [13]); -3.37 and 2.44 in assay [3] (setting [14]); -0.74 (inactive) in assay [6]. Moreover, the remaining NAD in assay [4] is 10 nM (inactive). In assay [5], the luciferase signal was 88 AU (inactive).
